# Screening data (PubChem)
# Compounds with a hit are over-represented: about 2.1% of the library has one in this group of screens.
# NSD2 HMT inh = NSD2 histone methyltransferase inhibitors, primary screen, biochemical, AlphaScreen, single concentration, set 2 | Histone-lysine N-methyltransferase NSD2 (Homo sapiens), O96028 | NSD2 peptide methylation, 120 min | inhibition, % at 12.5 µM | 0.54% of 310,000 active | AID 743445, 2014; in the data active = inhibition above about 50%
# CASP6 VEID inh = human caspase-6 inhibitors, primary screen, biochemical, VEID-R110 fluorescence, single point, set 2. purified caspase-6, Z-VEID-R110 cleavage fluorescence. inhibition, % at 12.5 µM. 0.53% of 350,000 active;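 active = mean inhibition across replicates at least about 35%, with every replicate also reaching that limit, limit read from the data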;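 note: 0% = median of neutral control wells and 100% = no fluorescence left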
# Target sequence (P55212 24-179 limits assumed): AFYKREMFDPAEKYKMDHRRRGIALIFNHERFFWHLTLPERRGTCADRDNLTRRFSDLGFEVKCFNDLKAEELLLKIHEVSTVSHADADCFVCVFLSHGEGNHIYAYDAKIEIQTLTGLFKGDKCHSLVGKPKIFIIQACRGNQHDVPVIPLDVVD
# Target sequence (P55212 194-293 limits assumed): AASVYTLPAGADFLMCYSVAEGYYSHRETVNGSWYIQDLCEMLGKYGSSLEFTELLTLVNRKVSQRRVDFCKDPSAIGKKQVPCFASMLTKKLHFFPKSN
# ARNT TACC3 PPI = disruptors of ARNT/TACC3 protein interaction, primary screen, biochemical, AlphaScreen, single concentration | Transforming acidic coiled-coil-containing protein 3 (Homo sapiens), Q9Y6A5 | AlphaScreen His-ARNT PAS-B/GST-TACC3 binding, luminescence; TACC3 fragment carries E629A point mutation | inhibition, % at 9.99 µM | 0.66% of 390,000 active;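 active = mean inhibition of replicates at least 50% and at least half of replicates each reaching 50%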;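 note: 0% = complete ARNT plus TACC3 wells and 100% = ARNT alone without TACC3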
# PfHsp90 yeast 2 = growth inhibition of PfHsp90-expressing yeast, primary screen, antimalarial PfHsp90 inhibitor project, S. cerevisiae, BacTiter-Glo luminescence, single point, set 2 | BacTiter-Glo ATP, 48 h; yeast lacking PDR1 and PDR3 efflux regulators | inhibition, % at 9.4 µM | 0.32% of 310,000 active;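 active = every replicate shows inhibition above about 80%, whatever the replicate mean, limit read from the data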;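 note: 0% = DMSO neutral controls and 100% = 20 µM radicicol positive controls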
# SIRT5 block = SIRT5 desuccinylase inhibitors, primary screen, biochemical, fluorescence imaging, single point, set 5 | 1.1% of 330,000 active | Purified SirT5, succinyl-peptide AMC, trypsin-coupled fluorescence | inhibition, % at 15 µM; in the data active = inhibition above about 15%
# AlphaScreen ctr = AlphaScreen signal interference compounds, dose response, artefact control for ARNT-TACC3 interaction inhibitor project, biochemical, luminescence, cherry-pick; shares compounds with ARNT TACC3 PPI; His-ARNT PASB-GST AlphaScreen artifact counter-screen; AC50, µM (series often up to 68 µM), inactives show top-dose activity change, negative = signal decrease; 50% of 1,200 active; AID 651705, 2012;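 active = every separate test run was called active for a drop in luminescence, with AC50 within twice the top valid dose, actives reach about 71 µM in these data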
# * hit, by the source's call; / = no result given; [ ] = dose if it differs, or a comment.
SMILES,NSD2 HMT inh,CASP6 VEID inh,ARNT TACC3 PPI,PfHsp90 yeast 2,SIRT5 block,AlphaScreen ctr
COc1ccccc1CNC(=O)C1CCC(CNS(=O)(=O)c2cccs2)CC1 (stereo unspecified),0,-4,-4,-12,-1,/
C[C@H](CO)N1C[C@H](C)[C@H](CN(C)S(=O)(=O)c2ccc(F)cc2)Oc2ncc(C#Cc3ccc(C(F)(F)F)cc3)cc2C1=O,/,-3,0,/,7,/
O=C(C[C@H]1C=C[C@@H](NC(=O)CN2CCOCC2)[C@H](CO)O1)NC1CCCCC1,/,3,-16,/,-3,/
CC(=O)c1cccc(NC(=O)CSc2ccc(-c3ccccn3)nn2)c1,-5,-2,55*,-15,2,15µM*
CC1CCCC(C)N1/N=C/c1ccc([N+](=O)[O-])cc1 (stereo unspecified),7,-1,51*,10,-2,24µM*
CC(C)(C)c1ccc(CNc2nc(-c3ccccn3)nnc2-c2ccccc2)cc1,-1,/,/,/,/,3.7µM*
O=C(NCCCO)c1cc(-c2ccccc2)on1,/,/,/,/,/,-2%[38 µM]
N#CC1=C(N)Oc2c(ccc3cccnc23)C1c1cccnc1 (stereo unspecified),24,/,55*,-22,/,41µM*
CCN(CC)C(=O)[C@H]1C[C@H](CC(=O)NCc2ccc(OC)c(OC)c2)C(=O)N2CCc3c([nH]c4ccc(Cl)cc34)[C@]12C,/,5,27*,8,1,-3%
O=C(Nc1nc(-c2ccccn2)cs1)c1cc(S(=O)(=O)N2CCOCC2)ccc1F,1,5,74*,/,-4,23µM*
O=C(C[C@H]1CC[C@@H]2[C@H](COC[C@@H](O)CN2CC2CCCC2)O1)NCc1ccc(Cl)cc1,/,3,/,/,0,/
CCOC(=O)N1CCN(C(=O)CSc2ccc3nnc(-c4ccccn4)n3n2)CC1,-3,-1,42*,-11,16*,2%
C[C@H]1CN([C@@H](C)CO)C(=O)c2cc(Br)cnc2O[C@@H]1CN(C)C(=O)c1ccccn1,/,1,-1,/,0,/
C[C@@H]1CN([C@H](C)CO)C(=O)c2ccccc2-c2ccccc2CO[C@H]1CN(C)C(=O)Nc1ccccc1C(F)(F)F,/,1,-5,/,/,/
CC(C)C#Cc1ccc2c(c1)O[C@@H](CN(C)C(=O)NC(C)C)[C@@H](C)CN([C@@H](C)CO)S2(=O)=O,/,/,15,/,/,/
CO[C@@H]1CN(C)C(=O)c2cc(NS(=O)(=O)c3cccc(F)c3)ccc2OC[C@@H](C)N(Cc2cc(F)ccc2F)C[C@H]1C,/,0,-1,/,3,/
C[C@H]1CN([C@@H](C)CO)C(=O)c2c(c3ccccc3n2C)-c2ccccc2CO[C@@H]1CN(C)C(=O)Nc1cccc(Cl)c1Cl,/,0,/,/,1,/
O=C(Cc1cccnc1)N1CC(=O)N2[C@H](CO)[C@H](c3ccc(C#CC4CCCC4)cc3)[C@H]2C1,/,0,/,/,0,/
CO[C@H]1CN(C)C(=O)c2cc(NC(=O)CC(F)(F)F)ccc2OC[C@H](C)N(C(=O)C2CCCCC2)C[C@H]1C,/,-1,/,/,2,/
COc1ccc(NC(=O)Nc2ccc3c(c2)C(=O)N([C@@H](C)CO)C[C@H](C)[C@H](CN(C)Cc2ccc4c(c2)OCO4)OCCCC[C@H](C)O3)cc1,/,-3,11,/,3,/
Cc1ccc(-c2cc(-c3ccc(Cl)cc3)c(C#N)c(N)n2)o1,/,/,-4,-30,/,/
CC(C)(C)[S@@](=O)N1Cc2cc(C(=O)N3CCCCC3)nc(-c3cccc(-c4ccc(C#N)cc4)c3)c2[C@H]1CCO,/,-1,0,/,4,/
O=C(COC(=O)c1ccc(O)cc1O)Nc1nnc(-c2ccccc2)o1,0,1,60*,/,1,47µM*
N[C@H]1CC[C@H](CCn2cc(-c3ccccn3)nn2)O[C@@H]1CO,/,1,77*,/,-1,5.3µM*
Oc1cccc(CN2CCOCC2)c1O,20,9,15*,-4,6,-1%
